# In publication PMC5700166:
# Target: T1, GST-Nv-NF-kB (Cys allele) (Nematostella vectensis, UniProt E5G601 2-411)
# T1 sequence: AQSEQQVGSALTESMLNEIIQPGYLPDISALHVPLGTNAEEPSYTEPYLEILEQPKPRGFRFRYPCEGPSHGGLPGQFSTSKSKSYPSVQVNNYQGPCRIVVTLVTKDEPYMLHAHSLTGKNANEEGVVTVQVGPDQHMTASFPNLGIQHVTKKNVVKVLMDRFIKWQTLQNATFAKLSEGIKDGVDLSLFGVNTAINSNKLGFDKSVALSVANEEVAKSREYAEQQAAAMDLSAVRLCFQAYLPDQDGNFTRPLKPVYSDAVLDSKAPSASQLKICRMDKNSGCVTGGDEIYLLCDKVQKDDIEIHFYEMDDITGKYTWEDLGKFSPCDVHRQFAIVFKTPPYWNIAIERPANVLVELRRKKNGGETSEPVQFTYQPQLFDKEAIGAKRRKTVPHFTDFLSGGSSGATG
# Test: protein-binding microarray (PBM); PBM: ~300 nM protein, 6 mM HEPES pH 7.8, 80 mM KCl, 0.5 mM EDTA, 0.5 mM EGTA, 6% glycerol, 35 ng/ul poly-dIdC, 1% milk, 1 h, room temperature; Ap Aiptasia and Nv Nematostella (sea anemones) / Co Capsaspora / Aq Amphimedon (sponge) / Dm Drosophila / Hu human; RHD is the Rel homology domain; high values mean tight binding
# Conditions: dsDNA, one strand shown
row,Sequence,binding signal
1,CCGATTAACATCAGGGGAAATGATGATGTTAATCGGGTCTTGATTCGCTTGACGCTGCTG,6.87 z-score
2,CCGATTAACATCACAACTTCCCCTGATGTTAATCGGGTCTTGATTCGCTTGACGCTGCTG,8.34 z-score
3,CCGATTAACATCACGGGGATTTATGATGTTAATCGGGTCTTGATTCGCTTGACGCTGCTG,7.95 z-score
4,CCGATTAACATCAGGGACTCCCCTGATGTTAATCGGGTCTTGATTCGCTTGACGCTGCTG,9.16 z-score
5,CCGATTAACATCAGGGAATTACCTGATGTTAATCGGGTCTTGATTCGCTTGACGCTGCTG,9.55 z-score
6,CCGATTAACATCAGGGGGCAATATGATGTTAATCGGGTCTTGATTCGCTTGACGCTGCTG,3.24 z-score
7,CCGATTAACATCACCCACCCCCCTGATGTTAATCGGGTCTTGATTCGCTTGACGCTGCTG,2.85 z-score
8,CCGATTAACATCAAGGGAGTCCCTGATGTTAATCGGGTCTTGATTCGCTTGACGCTGCTG,4.59 z-score
9,CCGATTAACATCACTTATCCCCCTGATGTTAATCGGGTCTTGATTCGCTTGACGCTGCTG,3.72 z-score
10,CCGATTAACATCAGGACTCCCCCTGATGTTAATCGGGTCTTGATTCGCTTGACGCTGCTG,7.17 z-score
11,CCGATTAACATCAGCATCCCCCCTGATGTTAATCGGGTCTTGATTCGCTTGACGCTGCTG,4.99 z-score
12,CCGATTAACATCAAAAAGTCCCCTGATGTTAATCGGGTCTTGATTCGCTTGACGCTGCTG,10.8 z-score
13,CCGATTAACATCAACAAAATCCCTGATGTTAATCGGGTCTTGATTCGCTTGACGCTGCTG,3.64 z-score
14,CCGATTAACATCAAGGGGGTTTCTGATGTTAATCGGGTCTTGATTCGCTTGACGCTGCTG,8.37 z-score
15,CCGATTAACATCAAAAATCCCCCTGATGTTAATCGGGTCTTGATTCGCTTGACGCTGCTG,11.4 z-score
16,CCGATTAACATCAGACATTCCCCTGATGTTAATCGGGTCTTGATTCGCTTGACGCTGCTG,8.78 z-score
17,CCGATTAACATCAGTATTTCCCATGATGTTAATCGGGTCTTGATTCGCTTGACGCTGCTG,3.64 z-score
18,CCGATTAACATCAGGACATTCCCTGATGTTAATCGGGTCTTGATTCGCTTGACGCTGCTG,4.82 z-score
19,CCGATTAACATCAGGGGTATTACTGATGTTAATCGGGTCTTGATTCGCTTGACGCTGCTG,3.56 z-score
20,CCGATTAACATCAATACTTCCCCTGATGTTAATCGGGTCTTGATTCGCTTGACGCTGCTG,7.52 z-score

row,Sequence,binding signal
1,CCGATTAACATCAAATAATACCCTGATGTTAATCGGGTCTTGATTCGCTTGACGCTGCTG,5.65 z-score
2,CCGATTAACATCAAATTTCCCACTGATGTTAATCGGGTCTTGATTCGCTTGACGCTGCTG,4.26 z-score
3,CCGATTAACATCAGGGGGAAAAATGATGTTAATCGGGTCTTGATTCGCTTGACGCTGCTG,7.33 z-score
4,CCGATTAACATCAAGGGGGATTATGATGTTAATCGGGTCTTGATTCGCTTGACGCTGCTG,7.48 z-score
5,CCGATTAACATCAAGGGGGATTCTGATGTTAATCGGGTCTTGATTCGCTTGACGCTGCTG,8.85 z-score
6,CCGATTAACATCAAGGGGGTTTATGATGTTAATCGGGTCTTGATTCGCTTGACGCTGCTG,6.46 z-score
7,CCGATTAACATCAGAGACCCCCCTGATGTTAATCGGGTCTTGATTCGCTTGACGCTGCTG,3.27 z-score
8,CCGATTAACATCAAGGGGGAATATGATGTTAATCGGGTCTTGATTCGCTTGACGCTGCTG,8.35 z-score
9,CCGATTAACATCAAGGGGAATAATGATGTTAATCGGGTCTTGATTCGCTTGACGCTGCTG,8.01 z-score
10,CCGATTAACATCAATTCTCCCCCTGATGTTAATCGGGTCTTGATTCGCTTGACGCTGCTG,6.19 z-score
11,CCGATTAACATCAGGGGGGAATATGATGTTAATCGGGTCTTGATTCGCTTGACGCTGCTG,6.54 z-score
12,CCGATTAACATCAGGATTACCCATGATGTTAATCGGGTCTTGATTCGCTTGACGCTGCTG,2.65 z-score
13,CCGATTAACATCAACGAATTCCCTGATGTTAATCGGGTCTTGATTCGCTTGACGCTGCTG,4.07 z-score
14,CCGATTAACATCACGTTTTCCCCTGATGTTAATCGGGTCTTGATTCGCTTGACGCTGCTG,7.87 z-score
15,CCGATTAACATCAACGGATTCCCTGATGTTAATCGGGTCTTGATTCGCTTGACGCTGCTG,3.57 z-score
16,CCGATTAACATCAGGGAAATCTATGATGTTAATCGGGTCTTGATTCGCTTGACGCTGCTG,5.31 z-score
17,CCGATTAACATCAGGGGAAAGTATGATGTTAATCGGGTCTTGATTCGCTTGACGCTGCTG,7.79 z-score
18,CCGATTAACATCAGGATTTACCCTGATGTTAATCGGGTCTTGATTCGCTTGACGCTGCTG,4.29 z-score
19,CCGATTAACATCAAGGGAACTCCTGATGTTAATCGGGTCTTGATTCGCTTGACGCTGCTG,3.17 z-score
20,CCGATTAACATCACGGGAAAATCTGATGTTAATCGGGTCTTGATTCGCTTGACGCTGCTG,5.79 z-score
